{"source": "PubChem BioAssay AID1626", "about": "(SRMLSC, 2009)", "note": "Several values for one entry are separate records, joined by “and”; a condition that tells them apart may be missing. Identical values can stand only once. Hit rate of the full screen: of about 220,000 compounds, about 2,000 (0.91%) were called active. About 2% were inconclusive and are not listed. The list is a sample of the results. Entries with a potency or affinity are not part of this list. Values without a mark were called inactive. Cut-off read from the data, not from the text of the source: inconclusive = inhibition above about 80% without an active follow-up result; inactive = below that; test concentration not stated here.", "data": [{"test": "M. tuberculosis H37Rv growth inhibitors, H37Rv strain (AID 1626);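 note: bacteria incubated seven days before Alamar blue readout; 0% = bacteria only wells and 100% = bacteria with antibiotic wells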", "conditions": "active compounds read high, concentration not given here", "values": [{"smiles": "Cc1n[nH]c(=O)n1-c1ccc(OCc2ccccc2)cc1", "inhibition": "-0.14%"}, {"smiles": "Cc1cc(-c2nnc(SCC(=O)c3ccc(F)cc3)o2)no1", "inhibition": "3.52%"}, {"smiles": "Fc1ccccc1-c1nc(N2CCCCC2)c2ccccc2n1", "inhibition": "7.2%"}, {"smiles": "c1cncc(-c2nc(N3CCOCC3)c3ccccc3n2)c1", "inhibition": "-2.03%"}, {"smiles": "CCN1CCN(c2nc(-c3ccccn3)nc3ccccc23)CC1", "inhibition": "-2.25%"}, {"smiles": "c1ccc2c(N3CCCCCC3)nc(-c3ccncc3)nc2c1", "inhibition": "37%"}, {"smiles": "CN1CCN(c2nc(-c3ccccn3)nc3ccccc23)CC1", "inhibition": "10.9%"}, {"smiles": "c1ccc2c(N3CCOCC3)nc(-c3ccncc3)nc2c1", "inhibition": "-3.11%"}, {"smiles": "CCn1cc(C(=O)N2CCN(c3ccc([N+](=O)[O-])cc3)CC2)c(=O)c2ccc(C)nc21", "inhibition": "6.57%"}, {"smiles": "O=S(=O)(O)c1nc2ccccc2[nH]1", "inhibition": "-0.16%"}, {"smiles": "Cc1cc(=O)[nH]c(N/N=C/c2cc(C)n(-c3ccccc3)c2C)n1", "inhibition": "-2.65%"}, {"smiles": "S=C(Nc1ccc(Cl)cc1)NC1CC2CCCC(C1)N2C1CC1", "note": "(stereo not given)", "inhibition": "-1.32%"}, {"smiles": "Cc1ccc(-n2c(C(C)n3nc(C)c([N+](=O)[O-])c3C)n[nH]c2=S)cc1", "note": "(stereo not given)", "inhibition": "3.01%"}, {"smiles": "Cc1ccc(C(=O)CSC2=NC(N)=C(C#N)C3(CCCCC3)C2C(N)=O)cc1", "note": "(stereo not given)", "inhibition": "-12.2%"}, {"smiles": "FC(F)(F)c1nnc2ccc(N3CCCC3)nn12", "inhibition": "-2.32%"}, {"smiles": "Fc1c(F)c(C(F)(F)F)c(F)c(F)c1N1CCN(c2ccc3nnc(C(F)(F)F)n3n2)CC1", "inhibition": "8.98%"}, {"smiles": "COc1ccc(NC(=O)COc2ncnc3ccccc23)cc1S(=O)(=O)N1CCOCC1", "inhibition": "-8.54%"}, {"smiles": "CCCc1[nH]n(-c2nc3ccccc3s2)c(=O)c1C=NCCCOC", "inhibition": "-3.55%"}, {"smiles": "CNc1cc(C)nc(-n2nc(C)cc2C)n1", "inhibition": "13%"}, {"smiles": "COc1ccc(Nc2cc(C)nc(N3CCOCC3)n2)cc1", "inhibition": "10.4%"}, {"smiles": "Cc1cc(Nc2ccccc2)n(-c2ccccc2)n1", "inhibition": "1.16%"}, {"smiles": "Cc1ccc(C)c(C(=O)Nc2cc(C)nn2-c2nc(C)cc(C)n2)c1", "inhibition": "22%"}, {"smiles": "Cc1cc(Nc2ccccc2)n(-c2ccc(Br)cc2)n1", "inhibition": "-7.48%"}, {"smiles": "CC(=O)Nc1cc(C)nn1-c1nc(C)cc(C)n1", "inhibition": "3.43%"}, {"smiles": "O=C(c1ccc(Cl)nc1)N1CCN(S(=O)(=O)c2ccc(Cl)cc2)CC1", "inhibition": "5.1%"}, {"smiles": "Cc1ccc(/C=C(/C#N)C(=O)NC(C)c2ccccc2)o1", "note": "(stereo not given)", "inhibition": "5.5%"}, {"smiles": "CCCC(c1nnnn1C(C)(C)CC)N1CCN(C2CCCC2)CC1", "note": "(stereo not given)", "inhibition": "3.73%"}, {"smiles": "CC(=O)Nc1ccccc1C(=O)C(=O)Nc1ccc(C(=O)N2CCOCC2)cc1", "inhibition": "-0.85%"}, {"smiles": "Cc1ccc(C2C(C(=O)c3sc(C)nc3C)=C(O)C(=O)N2CCN(C)C)o1", "note": "(stereo not given)", "inhibition": "-6.12%"}, {"smiles": "COc1ccc(S(=O)(=O)Nc2ccc(N3CCOCC3)cc2)cc1[N+](=O)[O-]", "inhibition": "-1.81%"}, {"smiles": "COC(CNc1cc(=O)oc2ccccc12)OC", "inhibition": "3.54%"}, {"smiles": "O=C(COC(=O)CC1CC2CCC1C2)Nc1c(F)cccc1F", "note": "(stereo not given)", "inhibition": "-6.22%"}, {"smiles": "CCCCNc1ccc(C(=O)OCCN(C)C)cc1", "inhibition": "5.64%"}, {"smiles": "CCOC(=O)c1ccc(NC(=O)C(=O)NCCc2ccc(OC)cc2)cc1", "inhibition": "2.35%"}, {"smiles": "CCCCOC(=O)c1ccc(NC(=O)C(=O)NCc2ccco2)cc1", "inhibition": "5.24%"}, {"smiles": "CCN(CC)CCNC(=O)C(=O)Nc1ccc(C(=O)OC)cc1", "inhibition": "0.58%"}, {"smiles": "CCCCOC(=O)c1ccc(NC(C)=O)cc1", "inhibition": "58.3%"}, {"smiles": "CCOC(=O)c1ccc(NC(=S)NCc2cccnc2)cc1", "inhibition": "-9.64%"}, {"smiles": "CCN(CC)CCNC(=O)c1ccc(NC(C)=O)cc1", "inhibition": "-2.03% and 6.46%"}, {"smiles": "CCCCOC(=O)c1ccc(NC(=O)c2c(OC)cccc2OC)cc1", "inhibition": "-7.36%"}, {"smiles": "CCOc1cc(CNc2ccc(N(C)C)cc2)cc(Br)c1OCC(=O)NC(C)(C)C", "inhibition": "13.9%"}, {"smiles": "O=C(Cn1nnc2ccccc21)OCc1ccccc1", "inhibition": "3.11%"}, {"smiles": "CC(C(=O)Nc1ccc(C(=O)O)cc1)N1C(=O)c2ccccc2C1=O", "note": "(stereo not given)", "inhibition": "2.02%"}, {"smiles": "CC1C(=O)NN=C1C(=O)N/N=C/c1ccco1", "note": "(stereo not given)", "inhibition": "4.15%"}, {"smiles": "N/C(CN1CCCC1=O)=N\\OC(=O)c1ccccc1Cl", "inhibition": "-4.21%"}, {"smiles": "CC(C)(C)C(=O)Nc1ccc(N=Nc2ccccc2)cc1", "inhibition": "1.74%"}, {"smiles": "COc1ccc(C2=NOC(C)(c3nnc(-c4ccncc4)o3)C2)cc1", "note": "(stereo not given)", "inhibition": "3.27%"}, {"smiles": "O=C(c1csc2c1CCCC2)N1CCCCC1", "inhibition": "-7.91%"}, {"smiles": "Cc1ccc2c(c1)NC(=O)C(CC(=O)NCCCN1CCc3ccccc3C1)O2", "note": "(stereo not given)", "inhibition": "-7.1%"}, {"smiles": "COCCOC(=O)c1c(C)oc2ccc(OS(C)(=O)=O)cc12", "inhibition": "10.4%"}, {"smiles": "COCCOC(=O)c1c(C)oc2ccc(OC(=O)N(C)C)cc12", "inhibition": "-0.97%"}, {"smiles": "COCCOC(=O)c1c(C)oc2ccc(OC(=O)c3c(OC)cccc3OC)cc12", "inhibition": "9.56%"}, {"smiles": "CC(=O)Oc1ccc2c(C)cc(=O)oc2c1", "inhibition": "74.8%"}, {"smiles": "COCCOC(=O)c1c(C)oc2ccc(OCc3ccccc3)cc12", "inhibition": "0.54%"}, {"smiles": "Cc1cc(=O)oc2cc(OC(=O)c3ccccc3)ccc12", "inhibition": "70%"}, {"smiles": "COc1ccccc1N(CC(=O)NCc1ccccc1)C(=O)CCC(=O)Nc1cc(C)ccn1", "inhibition": "-0.58%"}, {"smiles": "Clc1cccc(-c2nnc(-c3ccccc3)o2)c1", "inhibition": "10.9%"}, {"smiles": "N#CCC(=O)Nc1ccc(C(=O)NCc2ccccn2)cc1", "inhibition": "-2.46%"}, {"smiles": "CCC(=O)c1cc(F)c(N2CCN(S(=O)(=O)c3ccc(C)cc3)CC2)cc1C", "inhibition": "4.53%"}, {"smiles": "O=C(CN1C(=O)CCSc2ccccc21)N1CCC2(CC1)OCCO2", "inhibition": "-1.04%"}, {"smiles": "CCc1nnc(NC(=O)CSc2nnc(COc3ccccc3)n2Cc2ccccc2)s1", "inhibition": "-6.06%"}, {"smiles": "O=C(NCc1ccccc1)c1c[nH]c2cc3c(cc2c1=O)OCCO3", "inhibition": "-8.63%"}, {"smiles": "CC(c1ccccc1C(O)c1ccccc1)N(C)C", "note": "(stereo not given)", "inhibition": "-3.64%"}, {"smiles": "CC(c1ccccc1C(O)(c1ccccc1)c1ccccc1)N(C)C", "note": "(stereo not given)", "inhibition": "12.7%"}, {"smiles": "COc1ccc(CNC(=O)CCn2c(=O)[nH]c3ccccc3c2=O)cc1", "inhibition": "-0.21%"}, {"smiles": "CCn1c(C2CCN(S(=O)(=O)c3ccc(OC)cc3)CC2)n[nH]c1=S", "inhibition": "2.92%"}, {"smiles": "Cc1[nH]nc2c1C(c1ccc(Cl)cc1)C(C#N)=C(N)O2", "note": "(stereo not given)", "inhibition": "-11.2%"}, {"smiles": "Cc1[nH]nc2c1C(c1ccc(-c3ccccc3C#N)o1)C(C#N)=C(N)O2", "note": "(stereo not given)", "inhibition": "-1.71%"}, {"smiles": "Cc1ccc(C2C(C#N)=C(N)Oc3n[nH]c(C)c32)cc1", "note": "(stereo not given)", "inhibition": "-5.8%"}, {"smiles": "Cc1[nH]nc2c1C(c1ccco1)C(C#N)=C(N)O2", "note": "(stereo not given)", "inhibition": "5.49%"}, {"smiles": "O=C1CCC(c2ccccc2)=NN1", "inhibition": "-7.26%"}, {"smiles": "CC(C)=C1C2CCC1C1C(=O)N(c3ccc(C)c(C)c3)C(=O)C21", "note": "(stereo not given)", "inhibition": "2.47%"}, {"smiles": "Cn1cc(Br)c(C(=O)NC(=S)Nc2ccc(S(N)(=O)=O)cc2)n1", "inhibition": "-5.09%"}, {"smiles": "Cc1cc(C(=O)Nc2cccnc2Cl)on1", "inhibition": "-0.41%"}, {"smiles": "Cc1occc1-c1nnc(SCC(=O)Nc2nccs2)n1CCc1ccccc1", "inhibition": "1.51%"}, {"smiles": "COc1ccc(CC(=O)Nc2nc(-c3cccc([N+](=O)[O-])c3)cs2)cc1", "inhibition": "1.75%"}, {"smiles": "CC(=O)Nc1nc(-c2cccs2)cs1", "inhibition": "-6.43%"}, {"smiles": "COCC(=O)Nc1nc(-c2ccc([N+](=O)[O-])cc2)cs1", "inhibition": "0.01%"}, {"smiles": "Cc1csc(NC(=O)c2ccc(C(=O)Nc3nc(C)cs3)cc2)n1", "inhibition": "-5.15%"}, {"smiles": "Cc1csc(NC(=O)c2ccc(C)c([N+](=O)[O-])c2)n1", "inhibition": "3.94%"}, {"smiles": "CC(=O)Nc1nc(-c2ccc([N+](=O)[O-])cc2)cs1", "inhibition": "-3.92%"}, {"smiles": "Cc1cc(NS(=O)(=O)c2ccc(NC(=O)NC(C)(C(F)(F)F)C(F)(F)F)cc2)no1", "inhibition": "3.8%"}, {"smiles": "CCN1CCN(C(=O)CCNC(=O)Cn2ccc3ccccc3c2=O)CC1", "inhibition": "-4.7%"}, {"smiles": "O=C(O)c1ccc(Cn2cnc3scc(-c4ccccc4)c3c2=O)cc1", "inhibition": "1.45%"}, {"smiles": "CCc1cccc2c(C(=O)CSc3nnc(-c4ccoc4C)n3C)c[nH]c12", "inhibition": "-9.96%"}, {"smiles": "Cc1ccc2nc3c(cc2c1)CC1(C(=O)N(C)C(=O)N(C)C1=O)C1COCCN31", "note": "(stereo not given)", "inhibition": "15.8%"}, {"smiles": "Cc1ccc(-n2c(=S)[nH]c3[nH]ncc3c2=O)cc1", "inhibition": "1.01%"}, {"smiles": "O=C1Nc2cc(C(=O)N3CCc4ccccc4C3)ccc2S/C1=C\\c1ccccc1", "inhibition": "27.6%"}, {"smiles": "COc1ccc(/C=C2\\Sc3ccc(C(=O)N4CCc5ccccc5C4)cc3N(C)C2=O)cc1", "inhibition": "23.7%"}, {"smiles": "CCCCSc1nc2ccc(Nc3nc(N4CCOCC4)nc(N4CCOCC4)n3)cc2s1", "inhibition": "7.41%"}, {"smiles": "COCc1cc(=O)n2[nH]c(SCc3ccccc3)nc2n1", "inhibition": "-0.4%"}, {"smiles": "CC(C)COc1ncnc2c1sc1nc3c(cc12)COC(C)(C)C3", "inhibition": "-12.6%"}, {"smiles": "CCCc1cc(N2CCCC2)n2nc(C)c(-c3ccccc3)c2n1", "inhibition": "-0.95%"}, {"smiles": "CC(=O)Nc1ccc(Nc2cc(C)nc3c(-c4ccc(Cl)cc4)c(C)nn23)cc1", "inhibition": "21.5%"}, {"smiles": "Cc1nn2c(NCc3ccccn3)cc(C(C)(C)C)nc2c1-c1ccccc1", "inhibition": "68.6%"}, {"smiles": "Cc1nn2c(N3CCCC3)cc(C(C)C)nc2c1-c1ccccc1", "inhibition": "-3.85%"}, {"smiles": "Cc1nn2c(NCc3ccccn3)cc(C(C)C)nc2c1-c1ccccc1", "inhibition": "99.8%"}, {"smiles": "Cc1cc(Nc2ccccc2)n2nc(C)c(-c3ccccc3)c2n1", "inhibition": "3.74%"}, {"smiles": "Cc1cc(NCCN2CCOCC2)n2nc(C)c(-c3ccccc3)c2n1", "inhibition": "2.31%"}, {"smiles": "Cc1cc(NCCCN2CCOCC2)n2nc(C)c(-c3ccccc3)c2n1", "inhibition": "1.95%"}]}]}
